{
  "source": "the supplement of paper PMC7184167",
  "note": "Where a name gives a salt, the structure may show the parent alone.",
  "data": [
    {"tested_on": "replication-induced senescent mouse newborn dermal fibroblasts (NBF)", "assay": "relative cell viability of senescent cells (fraction); higher = less killing of senescent cells", "conditions": "1 µM; 3 days", "protocol": "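Replication-induced senescent newborn mouse skin fibroblasts (NBFs) in 24-well plates were treated with a Selleck FDA-approved drug library at 1 µM for 3 days.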", "values": [
      {"molecule": "C=C1C[C@@H]2[C@H](CC[C@]3(C)C(=O)CC[C@@H]23)[C@@]2(C)C=CC(=O)C=C12", "note": "[Exemestane]", "relative cell viability": 1.08},
      {"molecule": "Cn1cc(C2=C(c3cn(C4CCN(Cc5ccccn5)CC4)c4ccccc34)C(=O)NC2=O)c2ccccc21", "relative cell viability": 0.523},
      {"molecule": "C[C@]12Cc3c[nH]nc3C[C@@H]1CC[C@@H]1[C@@H]2CC[C@@]2(C)[C@H]1CC[C@]2(C)O", "note": "[Stanozolol]", "relative cell viability": 0.136},
      {"molecule": "CN1c2ccccc2C(NCCCCCCC(=O)O)c2ccc(Cl)cc2S1(=O)=O", "note": "(stereo not drawn) [Tianeptine sodium]", "relative cell viability": 0.946},
      {"molecule": "COc1cc2c(cc1OC)C1CC(=O)C(CC(C)C)CN1CC2", "note": "(stereo not drawn) [Tetrabenazine (Xenazine)]", "relative cell viability": 1.04},
      {"molecule": "COc1ccc(C(CN(C)C)C2(O)CCCCC2)cc1", "note": "(stereo not drawn) [Venlafaxine HCl]", "relative cell viability": 1.03},
      {"molecule": "CN1[C@@H]2C[C@@H](OC(=O)[C@H](CO)c3ccccc3)C[C@H]1[C@@H]1O[C@@H]12", "note": "[Scopolamine HBr]", "relative cell viability": 1.03},
      {"molecule": "CN(C)[C@@H]1C(=O)C(C(N)=O)=C(O)[C@@]2(O)C(=O)C3=C(O)c4c(O)cccc4[C@@](C)(O)[C@H]3[C@H](O)[C@@H]12", "note": "[Oxytetracycline (Terramycin)]", "relative cell viability": 1.01},
      {"molecule": "Cn1c(CCCC(=O)O)nc2cc(N(CCCl)CCCl)ccc21", "note": "[Bendamustine HCl]", "relative cell viability": 0.999},
      {"molecule": "C[C@]12CC[C@H]3[C@@H](CC[C@@]45O[C@@H]4C(O)=C(C#N)C[C@]35C)[C@@H]1CC[C@@H]2O", "note": "[Trilostane]", "relative cell viability": 0.778},
      {"molecule": "CCC1(c2ccc(N)cc2)CCC(=O)NC1=O", "note": "(stereo not drawn) [Aminoglutethimide]", "relative cell viability": 0.889},
      {"molecule": "CC(O)(CS(=O)(=O)c1ccc(F)cc1)C(=O)Nc1ccc(C#N)c(C(F)(F)F)c1", "note": "(stereo not drawn) [Bicalutamide]", "relative cell viability": 0.913},
      {"molecule": "CN(C)C(=O)Oc1ccc[n+](C)c1", "note": "[Pyridostigmine Bromide]", "relative cell viability": 1.19}
    ]}
  ]
}
